Shown are actives, neighbours in structure and some others; about 3.7% of the full set was active somewhere.
Bead autofluor: counter-screen for toxin protease inhibitors: compound fluorescence | compound autofluorescence counterscreen, microsphere flow cytometry; stronger effect = higher value | fluorescence intensity (no concentration beside the values) | 360,000 compounds, 3.1% hits | AID 624483; in the data active means fluorescence intensity above about 16000; inconclusive means no clear call, values can overlap the other calls
BH1578 lux ind: inducers of Vibrio cholerae quorum light production without autoinducers, primary screen, BH1578 luxS cqsA deficient, single point; V. cholerae BH1578 lux reporter, luminescence, 6 h; activation, % at 18.7 µM; 350,000 compounds, 0.16% hits; AID 588436, 2011; in the data active means activation mostly above about 9.7%, no sharp cut-off; inconclusive means no clear call, values can overlap the other calls; inactive means mostly below about 3.7%
BoNT-F LC inh: BoNT/F light chain protease inhibitors, primary screen, biochemical, flow cytometry, MLPCN library. Botulinum neurotoxin type F light chain protease (Clostridium botulinum). Multiplex microsphere protease cleavage assay. inhibition, % at 10 µM. 360,000 compounds, 0.22% hits. AID 588497, 2011; in the data active means inhibition above about 35%, passing the limit was not always enough; inconclusive means no clear call, values can overlap the other calls
BJeLR lethal: MLPCN primary cell-based screen for lethality selective to Ras in HRASV12 cells. AID 1554, 2009. BJeLR (HRASV12) viability, CellTiter-Glo ATP luminescence, 48 h. inhibition, % (concentration not given with the values). 300,000 compounds, 0.17% hits; in the data active means inhibition above about 50%; inconclusive means no clear call, values can overlap the other calls
Anthrax LF prot: Bacillus anthracis LF protease inhibitors, primary screen, biochemical, multiplex microsphere, MLPCN library | 360,000 compounds, 0.12% hits | AID 588501, 2011 | Lethal factor (Bacillus anthracis), P15917 | multiplex microsphere protease cleavage assay | inhibition, % at 10 µM
BoNT A protease: BoNT/A light chain protease inhibitors, primary screen, biochemical, flow cytometry, MLPCN library; 360,000 compounds, 0.17% hits; AID 588499, 2011; inhibition, % at 10 µM; Botulinum neurotoxin type A light chain protease (Clostridium botulinum A str. ATCC 3502); multiplex microsphere protease substrate cleavage
Of the large screens only hits and unclear results are named; the others gave an inactive call; ! = a repeat was not active. Unless noted, no stated cut-off is given here; in the data, active means inhibition above about 30%; inconclusive means no clear call, values can overlap the other calls; inactive means below that.

O=C(c1ccccc1Cl)N(C(=O)c1ccccc1Cl)c1nccc(-c2cccs2)n1	none
Cc1ccc(NC(=C(C#N)C#N)c2ccccc2)cc1	none (no result: BJeLR lethal)
CC1(Oc2cccc(F)c2)CCN(Cc2ccc(-c3ccccn3)cc2)C1 (configuration not stated)	none (no result: BJeLR lethal)
Cc1onc(-c2c(F)cccc2Cl)c1C(=O)Nc1nc2c(s1)CCCC2	BoNT A protease inconclusive
CC1=C(C)CC(C(=O)NCCc2ccc(F)cc2)C(C(=O)O)C1 (configuration not stated)	none
O=C(O)c1c2c(nc3ccc(F)cc13)CCC2	Bead autofluor 20799
Cc1ccc(OCCNC(=O)c2cc(-n3cnnc3)ccc2Cl)cc1C	none
N#Cc1cccc(NC(=O)c2cc(C3CCCCN3C(=O)c3ccccn3)on2)c1 (configuration not stated)	none (no result: BJeLR lethal)
CCCCc1ccc(-c2csc(/C(C#N)=C/c3ccco3)n2)cc1	none
COc1ccc(NC(=O)C2CCCCN2S(=O)(=O)c2ccc(F)cc2)c(OC)c1 (configuration not stated)	Bead autofluor 17466
CCN(CC(=O)Nc1c(F)cccc1F)C(=O)c1ccc2ncsc2c1	Bead autofluor 49356
CC1CC(C)CN(C(=O)Cn2c(-c3nonc3N)nc3ccccc32)C1 (configuration not stated)	none
CC(=O)c1ccccc1OCCOCCOCCOc1ccccc1C(C)=O	BJeLR lethal 55.3
COCc1nnc(NC(=O)c2ccc(NC(=O)C(C)C)cc2)s1	Bead autofluor 23228
CCN(CC)c1ccc(C=Nc2ccc(C#N)cc2)c(O)c1	none
C[C@H](O)[C@@H]1CN2CCc3c([nH]c4ccccc34)[C@@H]2C[C@@H]1N(C)C(=S)NCCc1ccccc1	BoNT A protease 37 (no result: BH1578 lux ind, BJeLR lethal)
Cc1cccc(C)c1-n1nnnc1C(c1ccnc2ccccc12)N1CCN(C(=O)OCc2ccccc2)CC1 (configuration not stated)	none (no result: BH1578 lux ind, BJeLR lethal)
Cc1cc(=O)oc2cc(OCC3CC(c4ccccc4)=NO3)ccc12 (configuration not stated)	none
COc1ccc(OC)c(S(=O)(=O)NC(=O)C2(C)CCN2C(=O)Cc2ccccc2)c1 (configuration not stated)	none (no result: BJeLR lethal)
O=S(=O)(c1ccccc1)N1CCN(c2ncccn2)CC1	Bead autofluor 22296
COc1ccc(-n2c3c(c(=O)[nH]c2=O)C(C(F)(F)F)(C(F)(F)F)N=C(CC(C)C)N3)cc1	Bead autofluor 19298
CC1(C)CC(=O)C=C(Nc2ccc(Br)cn2)C1	none
CCOc1ccc(-c2nnn(CC(=O)Nc3ccccc3OC)n2)cc1OCC	none
CCOc1ccc(Nc2oc(-c3cccc(Cl)c3)nc2C#N)cc1	Bead autofluor 23170, BoNT A protease inconclusive
COc1cccc(CNc2nc3cc(-c4ccccc4CO)sc3c(=O)n2C)c1	none (no result: BJeLR lethal)
Cc1cccnc1C1=NOC(Cc2ccccc2)C(=O)N1Cc1ccc2c(c1)OCO2 (configuration not stated)	none (no result: BJeLR lethal)
CC1(C)CC(=O)C(C=NCCN2CCN(C(=O)Cc3ccccc3)CC2)=C(O)C1	none
COc1cccc(C(=O)NCCS(=O)(=O)N(C)C2CCCCC2)c1	none
CCCCOC(=O)Nc1cc(OC)c(Cl)cc1OC	Bead autofluor 23042
CC(C)C(=O)Nc1ccc2c(c1)nc1n2CCSC1	Bead autofluor 16136
CN(C)c1ncc(S(=O)(=O)c2ccccc2)c(-c2ccc(Cl)cc2Cl)n1	Bead autofluor 22616, BoNT A protease inconclusive
Cc1ccc(O)c(-c2cc3ccccc3[nH]2)c1	Bead autofluor 23551
CC(=O)Nc1ccc(S(=O)(=O)Nc2nc3ccccc3nc2N2CCCCCC2)cc1	Bead autofluor 23055, BoNT A protease inconclusive
CC(C)c1cc(C(C)C)c(S(=O)(=O)NC(c2ccccn2)C23CC2C3)c(C(C)C)c1 (configuration not stated)	none (no result: BH1578 lux ind, BJeLR lethal)
NC(c1csc(Nc2ccc(C(=O)NCCCO)cn2)n1)c1ccccc1Cl (configuration not stated)	none (no result: BJeLR lethal)
COC(=O)C1=C(C)N(C(C)C)C(=O)C1(NC(=O)C1CCCCC1)C(F)(F)F (configuration not stated)	Bead autofluor 19805, BoNT A protease inconclusive
CC(=O)OCc1c(C(F)(F)F)nn(C)c1Oc1cccc(C(F)(F)F)c1	Bead autofluor 16385
CCOC(=O)C1(C)CCCCCN1C(=O)c1ccc(N(C)C)cc1 (configuration not stated)	none (no result: BJeLR lethal)
CC1CC(C)CN(S(=O)(=O)c2cccc3cccnc23)C1 (configuration not stated)	none
Oc1c(C=C2N=c3ccccc3=N2)sc(=S)n1C1CCCC1	Anthrax LF prot 39.4, BoNT A protease 70.4
Cc1ccc(CSc2ncnc3c2cnn3Cc2ccccc2)cc1C	Bead autofluor 21383
CC(NC(=O)c1cc(-c2ccc3c(c2)OCO3)nc2ccccc12)C(C)(C)C (configuration not stated)	Bead autofluor 21612
COc1ccc(S(=O)(=O)NN=C2CCCC2)cc1	Bead autofluor 20396
COc1ccc(Cl)cc1-c1cc(C(=O)N[C@H](C)c2ccccc2)[nH]n1	none (no result: BJeLR lethal)
COc1ccc(-c2cc3nc(C)c(CCC(=O)NCc4ccco4)c(C)n3n2)c(OC)c1	Bead autofluor 20470
CCC(CC)C(=O)N(C)c1c(C)nc2c(OCC3CCCCC3)cccn12	none (no result: BJeLR lethal)
COc1ccc(C(=O)c2ccccc2)cc1	none
Cn1c(=O)c2cc(NC(=S)NC3CCCCC3)ccc2n1Cc1ccc(Cl)cc1	none (no result: BJeLR lethal)
CCc1nnc(NC(=O)c2ccc(NC(=O)C(C)C)cc2)s1	none (no result: BH1578 lux ind)
COc1ccc2c(Cl)cc(NC(=O)Nc3c(C)cccc3C)nc2c1	none (no result: BJeLR lethal)
O=c1c2ccccc2sn1-c1ccc(Cl)cc1Cl	none (no result: BJeLR lethal)
CCOC(=O)c1c(C)[nH]c(C(=O)CSc2nc(C)cc(C)n2)c1C	none
COc1ccc(-c2cc(C(=O)Nc3ccccc3SC)no2)cc1	none
O=C(c1cc2c(c(-c3cccc(-c4ccncc4)c3)n1)[C@@H](CCO)N(C(=O)c1ccc3c(c1)OCO3)C2)N1CCOCC1	none (no result: BH1578 lux ind, BJeLR lethal)
CSCCC(NC(=O)C1CCC(C)CC1)C(=O)O (configuration not stated)	Bead autofluor 23567, BoNT A protease inconclusive
CCOC(=O)Cc1csc(NC(=O)CSc2nnc(-c3ccncc3)o2)n1	none
CCCc1nc2oc3c(NCC4CCCO4)ncnc3c2c2c1COC(C)(C)C2 (configuration not stated)	Bead autofluor 22258
O=C(CSc1nnc(-c2cccnc2)n1Cc1ccccc1)N1CCOCC1	Bead autofluor 24649, BoNT A protease inconclusive
CC(=O)NC(c1ccc(F)c(F)c1)c1nc(-c2cnn(C)c2)cs1 (configuration not stated)	none (no result: BJeLR lethal)
COc1cc2c(cc1NC(=O)CSc1ccccn1)oc1ccccc12	Bead autofluor 20567, BoNT A protease inconclusive
Cc1cc(C)n(C(=O)Cn2nc(C(F)F)cc2C)n1	Bead autofluor 21933

Source: PubChem BioAssay (several laboratories)
